The list is not random: actives were taken first. Their share in the collection is about 1.2%.
Shn3 inh set2 – reduces Shn3 3'UTR luciferase signal in osteoblasts. inhibition, % at 12.5 µM. AID 588674. Clone20 osteoblast Shn3 3'UTR firefly luciferase, 24 h. 0.52% of 360,000 active;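 active = mean inhibition of at least 75% with every replicate also reaching 75%; inconclusive = mean inhibition at least 75% but some replicate below; inactive = mean inhibition below 75%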
NCOA3 inh – inhibits human SRC3 coactivator | Q9Y6Q9 | HEK293 GAL4-SRC3 luciferase reporter, luminescence | inhibition, % at 3.6 µM | 0.17% of 360,000 active | AID 588352;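 active = inhibition above a per-campaign cutoff, the mean of all compounds plus 3 SD, cut at about 60% in these data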;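 also: higher means less SRC3-driven luciferase light from the GAL4 reporter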
LMP1 NFkB inh – reduces LMP1-driven NF-kappaB luciferase signal; inhibition, % at 12.5 µM; LMP1-induced NF-kappaB luciferase reporter cells, luminescence; 0.69% of 350,000 active; in the data active = inhibition above about 41%; inconclusive = no clear call, values can overlap the other calls
NR5A2 inv ag – suppresses constitutive activity of human LRH-1 | inhibition, % at 3.6 µM | AID 602396 | HEK293T StAR-luciferase reporter, LRH-1 transfected, 24 h | 0.13% of 360,000 active | O00482;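 active = inhibition above the mean inhibition of all tested compounds plus 3 SD, cut at about 73% in these data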
NCOA2 inhibitor – human SRC2 (NCOA2) inhibition; Q15596; HEK293 GAL4-SRC2 luciferase reporter, luminescence; inhibition, % at 9 µM; 0.17% of 370,000 active; AID 651957;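 active = inhibition above the mean inhibition of all tested compounds plus 3 SD, set per campaign, cut at about 52% in these data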
Target sequence (Q15596 whole entry, looked up, the tested form may be a part): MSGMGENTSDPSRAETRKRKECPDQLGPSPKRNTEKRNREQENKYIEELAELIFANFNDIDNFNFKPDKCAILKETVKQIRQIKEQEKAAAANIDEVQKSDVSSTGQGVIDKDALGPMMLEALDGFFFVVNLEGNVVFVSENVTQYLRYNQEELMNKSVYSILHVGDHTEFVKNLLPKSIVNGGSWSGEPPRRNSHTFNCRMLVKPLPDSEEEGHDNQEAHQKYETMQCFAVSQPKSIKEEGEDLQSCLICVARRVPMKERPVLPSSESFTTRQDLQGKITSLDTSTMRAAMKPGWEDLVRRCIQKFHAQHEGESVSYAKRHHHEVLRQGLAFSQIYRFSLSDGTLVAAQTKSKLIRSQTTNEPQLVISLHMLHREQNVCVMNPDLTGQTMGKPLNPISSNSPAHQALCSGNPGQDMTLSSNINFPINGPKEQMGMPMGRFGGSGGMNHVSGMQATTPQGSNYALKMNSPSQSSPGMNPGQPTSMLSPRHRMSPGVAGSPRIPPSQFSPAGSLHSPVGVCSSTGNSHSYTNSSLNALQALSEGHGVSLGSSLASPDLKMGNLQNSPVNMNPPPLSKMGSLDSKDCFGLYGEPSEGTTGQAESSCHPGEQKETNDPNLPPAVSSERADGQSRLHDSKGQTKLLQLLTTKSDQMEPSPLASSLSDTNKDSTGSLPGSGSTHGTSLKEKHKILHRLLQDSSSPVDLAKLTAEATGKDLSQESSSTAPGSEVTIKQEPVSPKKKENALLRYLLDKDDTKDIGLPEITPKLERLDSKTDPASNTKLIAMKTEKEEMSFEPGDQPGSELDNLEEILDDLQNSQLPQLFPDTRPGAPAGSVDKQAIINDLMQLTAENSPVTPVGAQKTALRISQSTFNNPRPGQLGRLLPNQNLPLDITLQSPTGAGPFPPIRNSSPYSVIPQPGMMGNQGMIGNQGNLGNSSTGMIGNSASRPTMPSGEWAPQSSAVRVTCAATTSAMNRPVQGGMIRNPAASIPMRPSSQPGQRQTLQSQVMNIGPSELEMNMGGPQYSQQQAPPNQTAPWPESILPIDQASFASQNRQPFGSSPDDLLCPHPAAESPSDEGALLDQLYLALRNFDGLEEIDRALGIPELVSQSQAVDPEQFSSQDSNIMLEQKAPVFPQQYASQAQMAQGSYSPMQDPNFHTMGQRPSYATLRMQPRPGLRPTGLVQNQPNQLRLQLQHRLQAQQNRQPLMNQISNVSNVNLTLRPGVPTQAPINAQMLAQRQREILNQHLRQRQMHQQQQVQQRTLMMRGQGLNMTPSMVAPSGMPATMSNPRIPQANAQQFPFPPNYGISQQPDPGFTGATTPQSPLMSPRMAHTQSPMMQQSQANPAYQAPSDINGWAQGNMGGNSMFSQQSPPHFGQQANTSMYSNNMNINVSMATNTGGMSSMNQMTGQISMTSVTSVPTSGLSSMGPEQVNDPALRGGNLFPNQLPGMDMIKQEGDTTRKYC
SRC1 inh – inhibitors of human steroid receptor coactivator 1 (SRC1) | Q15788 | HEK293 GAL4-SRC1 luciferase reporter, luminescence | inhibition, % at 3.6 µM | 0.12% of 360,000 active;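 active = inhibition above the campaign mean plus 3 SD, with each screening campaign given its own cutoff, cut at about 60% in these data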
Of the large screens only hits and unclear results are named; the others gave an inactive call; ! = not active in a repeat.

COC(CNC(=O)c1ccc(N2CCC3(CC2)OCCO3)c([N+](=O)[O-])c1)OC	LMP1 NFkB inh 51
CC(C)(C)NC(=S)N1CCC(C(=O)c2ccc(Cl)cc2)CC1	LMP1 NFkB inh 42
O=C([C@@H]1C[C@H]1c1ccccc1)N1CC[C@H]2[C@H](CCCN2Cc2cc(F)cc(F)c2)C1	none (no result: Shn3 inh set2, NCOA3 inh, LMP1 NFkB inh, NR5A2 inv ag, SRC1 inh)
CO/N=C(\Cn1ncc(NC2CCCCC2)c(Br)c1=O)c1ccc(Cl)cc1	Shn3 inh set2 88
CS(=O)(=O)c1ncc(Cl)c(C(=O)Nc2ccc(OC(F)F)cc2)n1	Shn3 inh set2 93, LMP1 NFkB inh inconclusive (no result: NCOA2 inhibitor)
CC[n+]1c(/C=C/N(C)c2ccccc2)n(-c2ccccc2)c2ccc(-c3nc4ccccc4s3)cc21	Shn3 inh set2 98, NCOA3 inh 83, LMP1 NFkB inh 51, NR5A2 inv ag 90, SRC1 inh 82 (no result: NCOA2 inhibitor)
O=C(NCCc1ccc(F)cc1)c1cc2ccccn2n1	none (no result: Shn3 inh set2, NCOA3 inh, LMP1 NFkB inh, NR5A2 inv ag, SRC1 inh)
CC(C)OCCCNC(=O)C1CCC(CNS(=O)(=O)c2ccc(Cl)cc2)CC1 (stereo unspecified)	none
CC(C)(C)c1nnc(N/N=C/c2ccccc2O)n(N)c1=O	Shn3 inh set2 90, NCOA3 inh 79, SRC1 inh 70
Nc1[nH]c(C(=O)c2ccccc2)c(-c2ccc(F)cc2)c1C(=O)c1c[nH]c2ccccc12	none (no result: Shn3 inh set2, NCOA3 inh, LMP1 NFkB inh, NR5A2 inv ag, SRC1 inh)
Cc1cc(Sc2ccc([N+](=O)[O-])cn2)ccc1Br	none
Oc1ccccc1/C=N/Nc1nccnc1Cl	Shn3 inh set2 inconclusive, LMP1 NFkB inh 58
Cc1ccc(-c2csc3ncnc(SCC(=O)Nc4nnc(C)s4)c23)cc1	none
C[C@@H]1COc2cc(N3CCCCC3)ccc2S(=O)(=O)N1	none (no result: Shn3 inh set2, NCOA3 inh, LMP1 NFkB inh, NR5A2 inv ag, SRC1 inh)
COc1cccc(/C=N/Nc2cc(-n3nc(C)cc3-c3ccccc3)ncn2)c1O	Shn3 inh set2 90
c1ccc2c(-c3[nH]ncc3CNCCCn3ncc4ccccc43)cccc2c1	Shn3 inh set2 90
CS(=O)(=O)c1ncc(Cl)c(C(=O)Nc2ccc(N3CCOCC3)cc2)n1	Shn3 inh set2 94 (no result: NCOA2 inhibitor)
CCCC[C@H]1C2CC(OC(=O)Nc3cc(C)cc(C)c3)C(C2)[C@H]2CCCCN21 (stereo partly specified)	none (no result: Shn3 inh set2, NCOA3 inh, LMP1 NFkB inh, NR5A2 inv ag, SRC1 inh)
CCc1sc(C(=O)Nc2ncccc2O)cc1C	LMP1 NFkB inh 52
COc1ccc(N(C(=O)c2ccco2)C(C(=O)NC2CCCCC2)c2cccs2)cc1OC (stereo unspecified)	none
CCC(C)(C)C1CCC(=NNC(=S)Nc2ccccc2)CC1 (stereo unspecified)	none
COC[C@@H](OC(C)=O)[C@H]1OCc2ccccc2[C@@H]1/C=C/c1ccccc1	none (no result: Shn3 inh set2, NCOA3 inh, LMP1 NFkB inh, NR5A2 inv ag, SRC1 inh)
O=C(c1cc(-c2ccc3c(c2)OCO3)on1)N1CCOCC1	LMP1 NFkB inh 62
COc1ccc(-c2cc(C(=O)N3CCCC3)no2)cc1	LMP1 NFkB inh 50
Cn1nnnc1SC1CC(=O)N(c2ccccc2)C1=O (stereo unspecified)	none
COC(=O)[C@]12C[C@H](CC(=O)N3CCC(c4ccccc4)CC3)C(=O)N(CCc3ccc(OC)c(OC)c3)C1=C[C@H](C(C)C)O[C@@H]2C1CC1	none (no result: Shn3 inh set2, NCOA3 inh, LMP1 NFkB inh, NR5A2 inv ag, SRC1 inh)
CC(=O)Nc1ccc(NC(=O)COc2ccc(-c3ccc(C#N)cc3)cc2)cc1	none
CCOc1ccc(-c2cc(CCCC(=O)Nc3cccc(OC)c3)no2)cc1	LMP1 NFkB inh 47, NCOA2 inhibitor 55
Cc1cccc(C(=O)NCN2CCN(c3ccccc3C#N)CC2)c1	LMP1 NFkB inh 82
Cc1ccc2nc(-c3ccccc3)nn2c1	LMP1 NFkB inh 64
CCOC(=O)N=Nc1c2ccccc2c2nc3no[nH]c3nc12	Shn3 inh set2 100, NCOA3 inh 89, LMP1 NFkB inh 86
CCN(c1ccccc1)S(=O)(=O)c1cc(NC(=O)Nc2ccccc2C#N)ccc1Cl	none
CCOC(=O)C1=CCN(S(=O)(=O)c2ccc(Br)cc2)C1c1ccc(Br)cc1 (stereo unspecified)	none (no result: Shn3 inh set2, NCOA3 inh, LMP1 NFkB inh, NR5A2 inv ag, SRC1 inh)
Cc1ccc(CNC(=O)c2ccc3c(=O)c(O)c(-c4ccc(C)cc4)[nH]c3c2)cc1	Shn3 inh set2 87
Cc1cc(S(=O)(=O)c2ccc([N+](=O)[O-])cn2)ccc1Br	Shn3 inh set2 98, LMP1 NFkB inh 74
CC1CCN(c2ccc(NC(=O)c3ccc([N+](=O)[O-])o3)cc2)CC1	Shn3 inh set2 91
CCN(CC)C1CCCCC1NS(=O)(=O)c1ccc(Cl)cc1 (stereo unspecified)	LMP1 NFkB inh 52
Oc1c(Br)cc(Br)cc1/C=N/Nc1ccc(Cl)nn1	Shn3 inh set2 95, LMP1 NFkB inh 45
CS(=O)(=O)c1ccc(C(=O)Nc2ccc(N3CCOCC3)cc2)c(Cl)c1	none
CCN(C(=O)CSc1nnc(Nc2cccc(C)c2C)s1)C1CCS(=O)(=O)C1 (stereo unspecified)	LMP1 NFkB inh 47
C=CCn1c(=O)c2ccccc2n2c(SC(C)C(N)=O)nnc12 (stereo unspecified)	none
CC(CCc1ccco1)NC(=O)c1cccc2c1C(=O)N(C1CCCCC1)C2 (stereo unspecified)	none
Cc1cccc(NC(=O)OC2CC3CC2[C@H]2CCCCN2C3)c1 (stereo partly specified)	none (no result: Shn3 inh set2, NCOA3 inh, LMP1 NFkB inh, NR5A2 inv ag, SRC1 inh)
S=C1Cc2ccccc2N1	NCOA2 inhibitor 67
OCc1cc(C(O)CNCCCCCCOCCCCc2ccccc2)ccc1O (stereo unspecified)	LMP1 NFkB inh 55
CCc1nnc(NC(=O)c2ccc(S(=O)(=O)N3CCOCC3)cc2)s1	LMP1 NFkB inh 78
Cc1ccc(C(=O)Nc2ncc([N+](=O)[O-])s2)cc1	LMP1 NFkB inh 68, NCOA2 inhibitor 62
O=C(NCN1CCN(c2ccccc2F)CC1)c1ccccc1	none
COc1ccc(C(=O)C(=O)N2CCN(C(=O)c3ccccc3C(F)(F)F)CC2)cc1OC	none (no result: Shn3 inh set2, NCOA3 inh, LMP1 NFkB inh, NR5A2 inv ag, SRC1 inh)
[C-]#[N+][C@]12C(=O)[C@H](C=C(Cl)[C@@]1(C)C=C)C(C)(C)[C@H]1C(=O)N(C)c3cccc2c31	none (no result: Shn3 inh set2, NCOA3 inh, LMP1 NFkB inh, NR5A2 inv ag, SRC1 inh)
CCc1ccc(OCCNc2cc(N3CCNC(C)C3)ccc2[N+](=O)[O-])cc1 (stereo unspecified)	Shn3 inh set2 89
O=C(Nc1ncc([N+](=O)[O-])s1)c1ccc2c(c1)OCO2	LMP1 NFkB inh 55
Cn1cnc([N+](=O)[O-])c1S(=O)(=O)Nc1ccccc1	none
CS(=O)(=O)N1CCN(c2ccc(NC(=O)c3ccc([N+](=O)[O-])o3)cc2)CC1	Shn3 inh set2 97
CCCc1nc(SCC(=O)NCc2ccco2)c2c(=O)n(C)c(=O)n(C)c2n1	LMP1 NFkB inh 66
O=C(Nc1ccc(N2CCN(C(=O)c3ccccc3)CC2)cc1)c1ccc2c(c1)OCCO2	none
Cn1c(-c2ccccc2)cnc1SCC(=O)N1CCCCC1	LMP1 NFkB inh 66
Cc1cnc(NC(=O)c2ccc3c(c2)OCCO3)s1	LMP1 NFkB inh 79, NCOA2 inhibitor 67
Cc1c(C(=O)Nc2nc(-c3ccccn3)cs2)oc2ccccc12	LMP1 NFkB inh 41 (no result: NCOA2 inhibitor)
O=C(c1ccc(N2CCC3(CC2)OCCO3)c([N+](=O)[O-])c1)N1CCOCC1	none

Screening results as filed in PubChem.
